The list shows a part of the results. The true hit rate is not given.

The assay concerns the target furin, P09958. The assay is described as follows: furin cleavage Z-score vs untreated control; higher = more cleavage, active = 3.5 or more, inactive = 1 or less, 8 variable residues between constant flanks. An outline of the steps: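 Purified furin digested bead-held 8-mer peptide–cDNA fusions at 1:10 enzyme:substrate in 0.01 ml of 50 mM HEPES pH 7.5 with CaCl2 and NaCl for 7.5, 15 or 30 min. The cleavage Z-score compares sequencing counts of released DNA with furin-free reactions on a log scale, with lowess adjustment and median absolute deviation scaling.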

Sequence of furin, P09958 (P09958 whole entry, the tested form may be a part): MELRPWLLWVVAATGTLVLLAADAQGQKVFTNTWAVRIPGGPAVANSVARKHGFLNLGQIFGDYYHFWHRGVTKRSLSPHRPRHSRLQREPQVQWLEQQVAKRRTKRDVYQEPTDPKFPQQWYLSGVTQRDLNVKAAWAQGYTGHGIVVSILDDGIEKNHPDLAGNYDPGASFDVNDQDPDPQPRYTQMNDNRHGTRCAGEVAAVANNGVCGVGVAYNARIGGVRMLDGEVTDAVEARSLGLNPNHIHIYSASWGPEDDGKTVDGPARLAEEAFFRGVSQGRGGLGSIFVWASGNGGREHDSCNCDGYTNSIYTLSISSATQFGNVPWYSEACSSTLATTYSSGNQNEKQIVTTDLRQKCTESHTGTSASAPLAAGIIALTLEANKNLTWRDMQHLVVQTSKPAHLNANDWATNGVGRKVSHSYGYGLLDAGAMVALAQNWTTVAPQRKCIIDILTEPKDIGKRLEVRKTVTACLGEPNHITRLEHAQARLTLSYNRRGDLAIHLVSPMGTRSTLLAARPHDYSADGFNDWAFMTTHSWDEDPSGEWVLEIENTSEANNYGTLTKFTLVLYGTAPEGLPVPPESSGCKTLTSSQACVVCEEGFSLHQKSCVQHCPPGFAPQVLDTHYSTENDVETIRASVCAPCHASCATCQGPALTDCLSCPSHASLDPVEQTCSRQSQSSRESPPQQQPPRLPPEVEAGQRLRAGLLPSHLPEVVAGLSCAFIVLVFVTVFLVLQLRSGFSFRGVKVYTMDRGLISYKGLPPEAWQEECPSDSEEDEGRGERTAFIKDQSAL

On to CAQAETAGARAGNASASA [HC828], for which the “furin cleavage Z-score” value runs as follows: (7.5 min) -0.329 (inactive); (15 min) 0.716 (inactive); (30 min) -1.08 (inactive).

Take CADTAACGDIAGNASASA [HC655]: the “furin cleavage Z-score” value (7.5 min) is 0.349 (inactive), the “furin cleavage Z-score” value (15 min) is -0.867 (inactive) and the “furin cleavage Z-score” value (30 min) amounted to 1.

In the case of CAQGWGPISYAGNASASA [HC394], the “furin cleavage Z-score” value is 1.47 (7.5 min), 0.693 (inactive) (15 min) and 0.999 (inactive) (30 min).

On to CASEPAPSGCAGNASASA [HC1345], for which the “furin cleavage Z-score” value is -2.17 (inactive) (7.5 min), 0.166 (inactive) (15 min) and -1.95 (inactive) (30 min).

Take CATTPCPGSWAGNASASA [HC80]: the “furin cleavage Z-score” value is, setting by setting: (7.5 min) 0.174 (inactive); (15 min) -1.3 (inactive); (30 min) -1.39 (inactive).

With CAEFTTPCSGAGNASASA [HC1967], the “furin cleavage Z-score” value by setting is: (7.5 min) -0.433 (inactive); (15 min) -0.681 (inactive); (30 min) -0.377 (inactive).

CATTPCSGSHAGNASASA [HC1935]: the “furin cleavage Z-score” value reads like this: (7.5 min) -1.54 (inactive); (15 min) -0.464 (inactive); (30 min) -0.211 (inactive).

Consider CAAFSLHSYSAGNASASA [HC1606], for which the “furin cleavage Z-score” value is 0.00727 (inactive) (7.5 min), -0.749 (inactive) (15 min) and -0.113 (inactive) (30 min).

CAQTPCSGSWAGNASASA [HC1842]: the “furin cleavage Z-score” value runs as follows: (7.5 min) -1.2 (inactive); (15 min) -0.187 (inactive); (30 min) -0.763 (inactive).

As for CAAAFRFKRKAGNASASA [FS-1109], the “furin cleavage Z-score” value (7.5 min) is 9.75 (active), the “furin cleavage Z-score” value (15 min) is 11.5 (active) and the “furin cleavage Z-score” value (30 min) was 9.51 (active).

For CACQQRFKRKAGNASASA [FS-1516], the “furin cleavage Z-score” value was 9.6 (active) (7.5 min), 8.5 (active) (15 min) and 7.56 (active) (30 min).

On to CARVSRSVRKAGNASASA [FS-293], for which the “furin cleavage Z-score” value is 2.18 (7.5 min), 4.8 (active) (15 min) and 5.93 (active) (30 min).

For CARVLRSDGKAGNASASA [FS-2102], the “furin cleavage Z-score” value (7.5 min) turned out to be 1.54, the “furin cleavage Z-score” value (15 min) was -0.134 (inactive) and the “furin cleavage Z-score” value (30 min) was found to be 1.59.

Take CARVSRLAGRAGNASASA [FS-3126]: the “furin cleavage Z-score” value (7.5 min) was -0.719 (inactive), the “furin cleavage Z-score” value (15 min) was -0.0593 (inactive) and the “furin cleavage Z-score” value (30 min) was -1.13 (inactive).

CARFGRFWKKAGNASASA [FS-2921]: the “furin cleavage Z-score” value (7.5 min) is -0.769 (inactive), the “furin cleavage Z-score” value (15 min) is 0.759 (inactive) and the “furin cleavage Z-score” value (30 min) was -0.706 (inactive).

On to CADVFVLNNTAGNASASA [HC428], for which the “furin cleavage Z-score” value is, setting by setting: (7.5 min) 0.596 (inactive); (15 min) 0.292 (inactive); (30 min) 1.32.

Consider CAEFVTSTWVAGNASASA [HC2167], for which the “furin cleavage Z-score” value was 0.46 (inactive) (7.5 min), -0.556 (inactive) (15 min) and 1.32 (30 min).

On to CASTRCSAHLAGNASASA [HC2513], for which the “furin cleavage Z-score” value runs as follows: (7.5 min) -0.269 (inactive); (15 min) 0.477 (inactive); (30 min) 0.507 (inactive).

For CAADVVDGAGAGNASASA [CS8], the “furin cleavage Z-score” value (7.5 min) was 0.136 (inactive), the “furin cleavage Z-score” value (15 min) was 0.768 (inactive) and the “furin cleavage Z-score” value (30 min) was -0.146 (inactive).

For the sequence CAGPSRFRKAAGNASASA [FS-162], the “furin cleavage Z-score” value is 5.12 (active) (7.5 min), 5.93 (active) (15 min) and 5.05 (active) (30 min).

Turning to CAGWIRSRKAAGNASASA [FS-1529], the “furin cleavage Z-score” value is, setting by setting: (7.5 min) -0.333 (inactive); (15 min) 0.0867 (inactive); (30 min) 1.14.

As to CATVSSEANAAGNASASA [HC1364], the “furin cleavage Z-score” value is, setting by setting: (7.5 min) -0.827 (inactive); (15 min) -1.5 (inactive); (30 min) -0.39 (inactive).

Turning to CAGPQRQKKAAGNASASA [FS-1201], the “furin cleavage Z-score” value is -1.12 (inactive) (7.5 min), -0.885 (inactive) (15 min) and 1.12 (30 min).

As for CATVSRFRKAAGNASASA [FS-731], the “furin cleavage Z-score” value is 4.07 (active) (7.5 min), 6.77 (active) (15 min) and 7.8 (active) (30 min).

Take CAWPHRSRKAAGNASASA [FS-574]: the “furin cleavage Z-score” value was 0.887 (inactive) (7.5 min), 1.32 (15 min) and -0.0044 (inactive) (30 min).

Turning to CAEVVLSTWVAGNASASA [HC124], the “furin cleavage Z-score” value (7.5 min) was -1.79 (inactive), the “furin cleavage Z-score” value (15 min) was 0.00773 (inactive) and the “furin cleavage Z-score” value (30 min) was -0.313 (inactive).

As for CATPLPAPNYAGNASASA [HC1196], the “furin cleavage Z-score” value was -2.54 (inactive) (7.5 min), -0.301 (inactive) (15 min) and -1.86 (inactive) (30 min).

Consider CAAPAVQTNWAGNASASA [HC1034], for which the “furin cleavage Z-score” value is 0.577 (inactive) (7.5 min), -0.967 (inactive) (15 min) and -0.703 (inactive) (30 min).

As to CASFSIFLLAAGNASASA [HC247], the “furin cleavage Z-score” value is, setting by setting: (7.5 min) 0.168 (inactive); (15 min) -0.433 (inactive); (30 min) -0.472 (inactive).

For the sequence CARKLRSLEQAGNASASA [FS-3193], the “furin cleavage Z-score” value (7.5 min) was 8.09 (active), the “furin cleavage Z-score” value (15 min) was 8.14 (active) and the “furin cleavage Z-score” value (30 min) is 8.28 (active).

For the sequence CARALRSATQAGNASASA [FS-3182], the “furin cleavage Z-score” value runs as follows: (7.5 min) -0.644 (inactive); (15 min) -0.755 (inactive); (30 min) 1.8.

Consider CARKLRDVLQAGNASASA [FS-2215], for which the “furin cleavage Z-score” value runs as follows: (7.5 min) 2.04; (15 min) 4.73 (active); (30 min) 4.95 (active).

As for CARDRRRLEQAGNASASA [FS-2483], the “furin cleavage Z-score” value (7.5 min) was -1.86 (inactive), the “furin cleavage Z-score” value (15 min) was 0.963 (inactive) and the “furin cleavage Z-score” value (30 min) was -0.511 (inactive).

With CARKLRGETVAGNASASA [FS-2969], the “furin cleavage Z-score” value is -1.81 (inactive) (7.5 min), -0.954 (inactive) (15 min) and -0.18 (inactive) (30 min).

As to CARLSRDSLQAGNASASA [FS-2998], the “furin cleavage Z-score” value (7.5 min) was -0.269 (inactive), the “furin cleavage Z-score” value (15 min) was -1.05 (inactive) and the “furin cleavage Z-score” value (30 min) turned out to be 1.09.

For CASNPCSAHLAGNASASA [HC2501], the “furin cleavage Z-score” value (7.5 min) is 0.199 (inactive), the “furin cleavage Z-score” value (15 min) is 0.64 (inactive) and the “furin cleavage Z-score” value (30 min) was 0.644 (inactive).

For CASLERHLRSAGNASASA [FS-1413], the “furin cleavage Z-score” value is, setting by setting: (7.5 min) 3.94 (active); (15 min) 4.91 (active); (30 min) 3.46.

Take CAIRFRHLRSAGNASASA [FS-1536]: the “furin cleavage Z-score” value reads like this: (7.5 min) 2.94; (15 min) 3.49; (30 min) 3.84 (active).

As for CAGDNRHLRSAGNASASA [FS-779], the “furin cleavage Z-score” value was 0.602 (inactive) (7.5 min), 0.112 (inactive) (15 min) and -0.651 (inactive) (30 min).

On to CANTARQRRAAGNASASA [FS-1548], for which the “furin cleavage Z-score” value reads like this: (7.5 min) 10.2 (active); (15 min) 11.6 (active); (30 min) 8.92 (active).

Turning to CAYRARLSRGAGNASASA [FS-636], the “furin cleavage Z-score” value is, setting by setting: (7.5 min) 0.776 (inactive); (15 min) 2.55; (30 min) 2.96.

As for CAYRARQRRAAGNASASA [FS-1295], the “furin cleavage Z-score” value by setting is: (7.5 min) 6.02 (active); (15 min) 5.59 (active); (30 min) 4.76 (active).

CATTPCSGYWAGNASASA [HC1909]: the “furin cleavage Z-score” value is, setting by setting: (7.5 min) 0.299 (inactive); (15 min) 1.62; (30 min) -0.123 (inactive).

For the origin of these results see the supplement of paper PMC3545927.
